# Screens deposited in PubChem by National Center for Advancing Translational Sciences (NCATS).
# Pf Dd2 inh: qHTS Primary assay for Inhibitors of Plasmodium falciparum Dd2 growth in vitro. P. falciparum Dd2 growth, SYBR Green, 72 h. Potency, µM (titrated, usually from 28.9 µM), for the others: top-dose activity, negative = inhibition, actives largely listed as inhibitors. hit rate 4.3% among 120,000. AID 1347417, 2020; active = well fitted inhibition curve with a large enough effect;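 note: plate controls were DMSO vehicle for no effect and reference drug for full effect; nearly all actives have a fitted effect of over 65% in size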
#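 Infected erythrocytes (Dd2, 0.3% parasitemia, 2.5% hematocrit final) are added to compound in RPMI-1640/Albumax II medium, grown 72 h at 37C in low oxygen, then lysed with saponin/Triton-X containing SYBR Green and read by fluorescence.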
# * = called active by the depositor; i = inactive; [ ] = another dose, or the depositor's remark. The entries come from a sample that favours hits as a whole. Potency is the fitted concentration of half-maximal effect.
SMILES,Pf Dd2 inh
COc1ccc(C(N)CC(=O)N2CCC3(CC2)CN(C)C(=O)O3)cc1OC (stereo not given),-10%
Cc1cccc(C(=O)N2CCc3[nH]nc(C(=O)NCCCc4ccccc4)c3C2)c1,-9%
COc1ccc(CN2CCCCC23Cc2ccccc2CNC3=O)cc1OC (stereo not given),-17%
CC1(C(=O)NCCOc2ccccc2)CCCc2cnc(Nc3cccnc3)nc21 (stereo not given),-28%[44.1 µM]
COCC1CN(C(=O)NCCc2ccccc2)CC12CCNCC2 (stereo not given),7%
Cc1cc(Cl)ccc1-c1ccc(C=O)cc1,11%[44.1 µM]
COc1ccc(CNC(=O)c2cnn(-c3ccc(OC)cc3)c2C2CCN(C(=O)OC(C)(C)C)CC2)cc1,-23%
COc1cccc(-c2cc(C3CCN(C(=O)Nc4cccc(Cl)c4C)CC3)[nH]n2)c1,i
CS(=O)(=O)c1ccc(O[C@H]2COCCN(Cc3cccnc3)C2)cc1,3%[44.1 µM]
Cc1nc(CCNC(=O)C2NCCc3[nH]cnc32)nc2c1CCCC2 (stereo not given),-8%
O=C(Nc1ccc2c(c1)CCC2)c1nnn2c1COC(c1ccc(F)cc1)C2 (stereo not given),-16%
Cc1c(C(=O)OC2CCCC2)[nH]c2c1C(=O)CC(c1ccc(Cl)cc1)C2 (stereo not given),-14%
Cc1ccc(CNC(=O)N2CC(n3cc(C(=O)NCC4CC4)nn3)C2)cc1,23%
COCCN1CCNc2cc(Nc3ccc(N4CCOCC4)cc3)ncc2C1,-20%[44.1 µM]
COc1cc(CN2CCC(C)(NC(C)=O)CC2)cc(-c2ccccc2)c1,i
Cc1ccc(Cl)cc1NC(=O)c1cnn2c(C(F)F)cc(-c3ccccc3)nc12,14%
COCC(=O)N1CCN2C(=O)N(Cc3ccccc3)C(=O)[C@H]2C1,0%[44.1 µM]
Cc1cc(C)cc(NC(=O)C2CCN(C(=O)c3nnn4cc(C)[nH]c(=O)c34)CC2)c1,i
CO[C@H]1[C@H](NC(=O)c2cc(C3CC3)[nH]n2)c2ccccc2C12CCNCC2,-17%
CC(C)(C)OC(=O)N1CCC(c2c(C(=O)N3CCOCC3)cnn2-c2ccccc2Cl)CC1,-16%
C=CCC1(C(=O)O)CCCN(Cc2ccc(OC)c(COC)c2)C1 (stereo not given),-7%
COc1ccc(CC(=O)N2CCCCC23Cc2ccccc2NC3=O)cc1 (stereo not given),-4%
COc1cc(-c2cnc3n[nH]c(-c4ccc(F)cc4C)c3n2)ccn1,15%[44.1 µM]
Cc1nc(C)c(C(=O)NCc2cccnc2N(C)C2CCCCC2)s1,-26%
O=C(NCCCc1ccccc1F)[C@@]12CNC[C@@H]1CN(Cc1ccccc1)C2,7.9µM*
SMILES,Pf Dd2 inh
O=C(NCC(c1cccnc1)N1CCOCC1)C(=O)Nc1ccc(Cl)cc1 (stereo not given),-14%
CC1CCc2c(sc(NC(=O)Cc3ccccc3)c2C(=O)Nc2ccc(Cl)cc2)C1 (stereo not given),10µM*
Cc1c(C(=O)N2CC[C@@H]3[C@@H](CCC(=O)N3CCN)C2)[nH]c2ccccc12,-3%
O=C(NC1CC1)c1ccc(Cn2c(SCc3ccc(F)cc3)nc3cccnc32)cc1,-2%
O=C(Cc1ccc(F)cc1)N1CCC(c2nc3c(nnn3Cc3ccc(Cl)cc3)c(=O)[nH]2)CC1,14µM*
O=C(Cc1ccccc1)Nc1sc2c(c1C(=O)Nc1cccc(Cl)c1)CCCCC2,i
CCC1Oc2ccc(NC(=O)c3ccc([N+](=O)[O-])cc3)cc2CN(Cc2ccc(F)cc2)C1=O (stereo not given),-10%
O=C(CSc1nc(-c2cccc(F)c2)[nH]c1-c1ccccc1)Nc1ccc2c(c1)OCCO2,11µM*
CCNC(=O)C1CCN(c2nnc(C)c3c(C)n(-c4ccc(OC)cc4)nc23)CC1,8.9µM*
CCCC(=O)N1Cc2ccccc2CC2(CCCN2CCC)C1 (stereo not given),8.9µM*
COc1ccc(-c2nc3c(c(SCc4cc(C)ccc4C)n2)Cc2c(CO)cnc(C)c2O3)cc1,-8%
CCOc1cc(=O)n2c(c1C(=O)N1CCCc3ccccc31)CCCC2,23%
Cc1cc(C(=O)Nc2ccc([C@H]3OCC(=O)N(C)[C@@H]3CO)cc2)n(C)n1,-5%[44.1 µM]
COc1cc(C(=O)NC2CCCN(c3cc(-c4ccc(F)cc4)[nH]n3)C2)cc(OC)c1OC (stereo not given),i
COc1ccc(-c2noc([C@@H]3C[C@@H](O)CN3C3CCCCC3)n2)cc1,i
Cc1ccc(C(=O)NCC(=O)N2CCCCCCNC(=O)CC2c2ccccc2)cn1 (stereo not given),7%
NCCCC(=O)N1CCCCC1c1nnc2n1CCNC2 (stereo not given),-13%
Cc1ccc(C(=O)NC2(C(F)(F)F)N=C(c3ccccc3)N(Cc3ccccc3)C2=O)cc1 (stereo not given),i
CCc1ccccc1NC(=O)C1c2ccccc2C(=O)N(CCOC)C12CCCC2 (stereo not given),i
O=C(Cn1ccn2nc(-c3ccc(F)cc3)c(CO)c2c1=O)NCc1ccc2c(c1)OCO2,28%
CC(C)(C)c1ccc(-c2cc(C[C@H]3CNCC[C@H]3CC(=O)NCCN3CCOCC3)no2)cc1,10µM*
Cc1cccc(CNC(=O)c2oc3c(c2C)-c2nn(Cc4cccc(Cl)c4)cc2CC3)c1,-5%
Cc1ccc(S(=O)(=O)Nc2nc3n(n2)C(c2ccccc2Cl)C=C(c2ccccc2)N3)cc1 (stereo not given),-2%
O=C(CCn1cnc2ccccc2c1=O)N1CCCC(Nc2ccccc2)C1 (stereo not given),2%
Cc1ccccc1Cn1c2ccccc2c2cnn(CC(=O)N3CCC(C)CC3)c(=O)c21,i
SMILES,Pf Dd2 inh
COc1ccc(CC(=O)N2CCCN(c3cc(-c4ccc(F)cc4)[nH]n3)CC2)cc1,i
CN1CCN(Cc2nc(C3(O)CCN(C)CC3)cs2)CC1,4%[44.1 µM]
O=C(O)COCC(=O)N[C@H]1CCN2C(=O)c3cc(-c4cccs4)ccc3NC(=O)[C@H]12,-2%[44.1 µM]
O=C(NC[C@@H]1CCCN1)c1ccc(S(=O)(=O)NCc2ncc[nH]2)cc1,3%
COc1ccccc1N1CCN(Cc2cc(COC(C)C)c3cccnc3c2O)CC1,1.6µM*
COc1ccccc1CN1CCC(n2cc[nH]c2=O)CC1,6%[44.1 µM]
COc1ccc(NC2=C(c3ccc(C(F)(F)F)cc3)C(=O)c3ccccc32)cc1,0.45µM*
O=C(NC1CC1)[C@@H]1CN(Cc2ccc(Cl)cc2F)C[C@H]1CO,7.9µM*
COc1cccc(CNC(=O)C(C)(C)C2CCOCC2)c1OC,6%
Cc1ccc(O)c(-c2n[nH]c3c2C(c2ccccc2F)N(Cc2ccco2)C3=O)c1 (stereo not given),4.5µM*
CCCS(=O)(=O)N1C[C@@H](Oc2ccccc2)C[C@@H]1C(=O)NC,-4%
Cc1ccc(CN2CCC3(CC2)NC(=O)c2ccccc2O3)cc1,-4%[44.1 µM]
O=C(c1ccoc1)N1CCC2(CC1)CC(N(Cc1ccc(F)cc1)C1CC1)CCO2 (stereo not given),13µM*
O=C(NCc1ccncc1)C1CCc2nc(N3CCN(C(=O)C4CCC4)CC3)sc2C1 (stereo not given),i
CCOc1ccc(CC(=O)N2CCC[C@H]2c2nc(-c3ccccc3)no2)cc1OCC,-32%
CCCn1c2ccccc2c2cnn(CC(=O)N3CCCC(C)C3)c(=O)c21 (stereo not given),-11%
